Test results reported in PubChem BioAssay (Tox21).
Records with an inconclusive call do not appear. The source made the active and inactive calls. Unless noted, calls come from the whole dose curve; as a rule, active = well fitted curve in the direction sought with a large enough effect in the repeat runs; inconclusive = weak or mixed curves; inactive = no such curve, though single readings can be large; an effect the other way counts as inactive or inconclusive.

Key:
[1] = qHTS assay to identify aromatase inhibitors - cell viability counter screen (AID 743084);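 note: cells stimulated with testosterone during compound exposure; nearly all actives have a fitted effect of over 55% in size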
[2] = biological target: Aryl hydrocarbon receptor (Homo sapiens) (UniProt P35869); assay: qHTS assay to identify small molecule that activate the aryl hydrocarbon receptor (AhR) signaling pathway (AID 743085);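 note: HG2L7.5c1 human HepG2 liver cells with stably integrated DRE-driven firefly reporter; series mostly up to about 70 µM; nearly all actives have a fitted effect of over 15% in size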
Chain of Aryl hydrocarbon receptor (Homo sapiens) (P35869 whole entry, looked up): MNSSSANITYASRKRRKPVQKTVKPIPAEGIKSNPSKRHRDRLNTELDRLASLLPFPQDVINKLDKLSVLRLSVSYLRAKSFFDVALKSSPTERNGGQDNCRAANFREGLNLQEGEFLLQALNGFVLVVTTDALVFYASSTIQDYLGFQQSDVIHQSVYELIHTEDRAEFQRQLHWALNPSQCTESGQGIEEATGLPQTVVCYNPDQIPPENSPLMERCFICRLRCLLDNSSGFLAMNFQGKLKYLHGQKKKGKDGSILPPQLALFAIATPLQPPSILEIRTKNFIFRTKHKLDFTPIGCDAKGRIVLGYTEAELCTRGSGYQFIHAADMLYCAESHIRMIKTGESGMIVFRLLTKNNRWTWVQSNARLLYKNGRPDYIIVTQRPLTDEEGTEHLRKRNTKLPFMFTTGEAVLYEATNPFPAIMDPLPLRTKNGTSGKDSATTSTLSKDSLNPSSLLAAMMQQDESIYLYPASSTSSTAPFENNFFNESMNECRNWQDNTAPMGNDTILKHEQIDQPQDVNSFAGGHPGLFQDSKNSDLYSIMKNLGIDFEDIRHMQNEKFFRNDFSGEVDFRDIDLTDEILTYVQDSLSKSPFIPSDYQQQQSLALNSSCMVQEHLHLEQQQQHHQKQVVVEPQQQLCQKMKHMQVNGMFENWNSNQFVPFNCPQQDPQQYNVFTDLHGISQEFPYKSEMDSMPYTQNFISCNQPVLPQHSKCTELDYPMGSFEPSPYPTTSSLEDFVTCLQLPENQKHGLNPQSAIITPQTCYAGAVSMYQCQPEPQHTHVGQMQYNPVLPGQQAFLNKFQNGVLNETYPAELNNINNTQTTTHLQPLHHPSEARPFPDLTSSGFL
Procedure, shortened: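 Luminescence (ONE-Glo) from a dioxin-responsive-element luciferase reporter in HG2L7.5c1 HepG2 cells after 24 hr compound exposure at 37C; viability measured by CellTiter-Fluor fluorescence beforehand.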

[3] = qHTS assay to identify small molecule that activate the aryl hydrocarbon receptor (AhR) signaling pathway - cell viability counter screen (AID 743086);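 note: HepG2 liver cells carrying the AhR DRE luciferase reporter; series mostly up to about 70 µM; nearly all actives have a fitted effect of over 45% in size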
Procedure, shortened: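 HepG2-AhR-luc (HG2L7.5c1) cells, 4000/well, were preincubated 5 h at 37C, exposed to compound in qHTS format for 24 hr at 37C, then given CellTiter-Fluor for 30 min; viability was read as fluorescence in the reporter wells.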

[4] = biological target: Peroxisome proliferator-activated receptor gamma (Homo sapiens) (UniProt P37231); assay: qHTS assay to identify small molecule agonists of the peroxisome proliferator-activated receptor gamma (PPARg) signaling pathway (AID 743094; active = well fitted activation curve with a large enough effect in the signal ratio in the repeat runs, not every such curve was filed as active; the % refers to the signal ratio)
Chain of Peroxisome proliferator-activated receptor gamma (Homo sapiens) (P37231 whole entry, looked up): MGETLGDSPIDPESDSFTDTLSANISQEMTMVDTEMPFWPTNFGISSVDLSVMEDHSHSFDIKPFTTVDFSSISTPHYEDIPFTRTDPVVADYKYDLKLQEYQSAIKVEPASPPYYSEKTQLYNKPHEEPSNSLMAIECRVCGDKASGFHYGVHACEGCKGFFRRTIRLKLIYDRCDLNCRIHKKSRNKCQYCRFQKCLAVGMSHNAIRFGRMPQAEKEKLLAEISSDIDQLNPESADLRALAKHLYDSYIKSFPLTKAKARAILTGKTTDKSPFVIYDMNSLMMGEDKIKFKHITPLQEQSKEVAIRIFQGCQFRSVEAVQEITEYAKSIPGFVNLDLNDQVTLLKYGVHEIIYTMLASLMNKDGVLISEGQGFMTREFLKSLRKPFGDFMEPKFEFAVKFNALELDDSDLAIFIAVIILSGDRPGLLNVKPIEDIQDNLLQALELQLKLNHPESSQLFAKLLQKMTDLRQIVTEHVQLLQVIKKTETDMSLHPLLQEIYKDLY
Procedure, shortened: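 Reporter activation was scored by fluorescence of cleaved LiveBLAzer B/G substrate (1 h, room temperature) in PPARg-bla HEK293H cells previously treated 17 h at 37C with DMSO-dissolved compounds.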

[5] = biological target: Peroxisome proliferator-activated receptor gamma (Homo sapiens) (UniProt P37231); assay: qHTS assay to identify small molecule antagonists of the peroxisome proliferator-activated receptor gamma (PPARg) signaling pathway (AID 743191; calls by dose curve; note: series mostly up to about 63 µM; nearly all actives have a fitted effect of over 30% in size)
Procedure, shortened: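 GeneBLAzer PPARg UAS-bla HEK293H cells carrying a UAS-driven beta-lactamase reporter were plated at 3000 cells/well, preincubated 5 h at 37C, then given compound for 17 h at 37C; LiveBLAzer B/G FRET substrate was read after 1 h at room temperature.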

[6] = qHTS assay to identify small molecule antagonists of the peroxisome proliferator-activated receptor gamma (PPARg) signaling pathway - cell viability counter screen (AID 743194); note: nearly all actives have a fitted effect of over 55% in size
Procedure, shortened: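 PPARg-UAS-bla HEK293H cells were plated, rested 5 h at 37 C, then treated with compounds plus rosiglitazone (50 nM final) for 17 h at 37 C; viability was then read by CellTiter-Glo luminescence after 30 min at room temperature.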

[7] = qHTS assay for small molecule agonists of the antioxidant response element (ARE) signaling pathway (AID 743202; active = well fitted activation curve with a large enough effect in the signal ratio in the repeat runs, not every such curve was filed as active; the % refers to the signal ratio)
Procedure, shortened: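 Following a 16 h, 37 C exposure of reporter HepG2 cells (ARE-driven beta-lactamase, 2,000 cells/well) to compounds, FRET substrate was applied for 2 h at room temperature and fluorescence intensity recorded.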

[8] = qHTS assay for small molecule agonists of the antioxidant response element (ARE) signaling pathway - cell viability counter screen (AID 743203; calls by dose curve; note: nearly all actives have a fitted effect of over 55% in size)
Procedure, shortened: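 Viability counter screen: stably transfected ARE-bla HepG2 line, 16 hrs compound exposure at 37C/5% CO2, ATP-based CellTiter-Glo luminescence measured in the reporter wells.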

[9] = qHTS assay for small molecule activators of the heat shock response signaling pathway (AID 743210; active = well fitted activation curve with a large enough effect in the signal ratio in the repeat runs, with a control signal flat, not every such curve was filed as active; the % refers to the signal ratio; note: series mostly up to about 63 µM)
Procedure, shortened: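 Heat shock element–beta-lactamase HeLa reporter cells; qHTS with compounds for 5 h at 37 C; detection by FRET substrate fluorescence after 2.5 h at RT.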

[10] = qHTS assay to identify small molecule agonists of the peroxisome proliferator-activated receptor delta (PPARd) signaling pathway - cell viability counter screen (AID 743211); note: nearly all actives have a fitted effect of over 55% in size
Procedure, shortened: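 Viability was measured as CellTiter-Glo luminescence (30 min, room temperature) in the same wells as the beta-lactamase readout. GeneBLAzer PPARd UAS-bla HEK293H cells received compound after 5 h plating and were incubated 17 h at 37 C.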

[11] = biological target: Peroxisome proliferator-activated receptor delta (Homo sapiens) (UniProt Q03181); assay: qHTS assay to identify small molecule agonists of the peroxisome proliferator-activated receptor delta (PPARd) signaling pathway (AID 743212; calls by dose curve)
Chain of Peroxisome proliferator-activated receptor delta (Homo sapiens) (Q03181 whole entry, looked up): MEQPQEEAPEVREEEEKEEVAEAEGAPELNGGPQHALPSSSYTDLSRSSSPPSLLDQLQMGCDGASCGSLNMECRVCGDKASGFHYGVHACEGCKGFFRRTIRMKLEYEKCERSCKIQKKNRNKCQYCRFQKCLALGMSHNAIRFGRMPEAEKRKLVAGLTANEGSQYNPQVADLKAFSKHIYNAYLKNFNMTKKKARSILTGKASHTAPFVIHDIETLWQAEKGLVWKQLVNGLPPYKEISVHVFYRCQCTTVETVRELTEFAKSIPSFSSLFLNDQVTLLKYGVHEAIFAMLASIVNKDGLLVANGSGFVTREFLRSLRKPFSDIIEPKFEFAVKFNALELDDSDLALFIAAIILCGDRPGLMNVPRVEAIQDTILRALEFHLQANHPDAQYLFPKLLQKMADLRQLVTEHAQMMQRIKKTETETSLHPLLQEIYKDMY
Procedure, shortened: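 Beta-lactamase reporter read by fluorescence (LiveBLAzer B/G FRET, 2 h, room temperature). Test agents, in DMSO, incubated at 37 C with PPARd-bla HEK293H cells.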

[12] = qHTS assay to identify small molecule antagonists of the peroxisome proliferator-activated receptor delta (PPARd) signaling pathway - cell viability counter screen (AID 743213); note: nearly all actives have a fitted effect of over 50% in size
Procedure, shortened: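 PPARd-bla HEK293H cells were treated with compounds plus agonist L165041 (300 nM final) for 17 h at 37 C. Viability was then read in the same wells by CellTiter-Glo luminescence after 30 min at room temperature.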

[13] = biological target: Peroxisome proliferator-activated receptor delta (Homo sapiens) (UniProt Q03181); assay: qHTS assay to identify small molecule antagonists of the peroxisome proliferator-activated receptor delta (PPARd) signaling pathway (AID 743215; active = well fitted inhibition curve with a large enough effect in the signal ratio in the repeat runs, not every such curve was filed as active; the % refers to the signal ratio;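 note: cells stimulated with agonist L165041 at 300 nM final during compound exposure; series mostly up to about 62 µM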)
Procedure, shortened: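 Plated HEK293H PPARd-bla cells rested 5 h at 37 C and 5% CO2. Compound, then agonist L165041 at 300 nM final, was added; 17 h at 37 C followed. Substrate loading, 2 h room temperature, fluorescence measured.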

[14] = qHTS assay to identify small molecule agonists of the farnesoid-X-receptor (FXR) signaling pathway - cell viability counter screen (AID 743218); note: nearly all actives have a fitted effect of over 45% in size
Procedure, shortened: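 Viability of FXR-bla HEK 293T cells is measured by ATP-based CellTiter-Glo luminescence following 16 h compound treatment at 37 C and a prior 2 h room-temperature beta-lactamase substrate step.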

[15] = qHTS assay to identify small molecule antagonists of the farnesoid-X-receptor (FXR) signaling pathway - cell viability counter screen (AID 743221; active = well fitted cell-killing curve with a large enough effect in the repeat runs, not every such curve was filed as active; note: nearly all actives have a fitted effect of over 50% in size)
Procedure, shortened: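 Cytotoxicity counter screen run in the FXR-bla reporter wells: HEK 293T cells exposed to compound with 50 uM (final) chenodeoxycholic acid for 16 h, 37 C, then viability measured by CellTiter-Glo luminescence after 30 min, room temperature.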

[16] = biological target: Vitamin D3 receptor (Homo sapiens) (UniProt P11473); assay: qHTS assay to identify small molecule agonists of the vitamin D receptor (VDR) signaling pathway (AID 743222; calls by dose curve)
Chain of Vitamin D3 receptor (Homo sapiens) (P11473 whole entry, looked up): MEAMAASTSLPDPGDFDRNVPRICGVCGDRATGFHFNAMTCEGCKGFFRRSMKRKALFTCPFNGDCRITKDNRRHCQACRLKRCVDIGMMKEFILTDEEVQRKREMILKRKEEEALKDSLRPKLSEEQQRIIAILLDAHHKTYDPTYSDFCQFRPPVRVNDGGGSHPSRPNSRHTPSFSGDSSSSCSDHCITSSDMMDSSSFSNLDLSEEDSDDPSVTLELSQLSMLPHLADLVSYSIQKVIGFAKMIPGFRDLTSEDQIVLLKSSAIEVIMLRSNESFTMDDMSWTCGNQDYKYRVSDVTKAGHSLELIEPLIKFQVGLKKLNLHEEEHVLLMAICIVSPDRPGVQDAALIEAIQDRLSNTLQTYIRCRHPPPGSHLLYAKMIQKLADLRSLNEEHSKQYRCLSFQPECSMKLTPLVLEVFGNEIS
Procedure, shortened: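 Fluorescence from cleaved LiveBLAzer B/G FRET substrate served as readout. VDR-bla cells had been treated 16 h at 37C with test compounds in DMSO, following a 4 h settling period, and substrate was loaded for 2 h at RT.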

[17] = biological target: Vitamin D3 receptor (Homo sapiens) (UniProt P11473); assay: qHTS assay to identify small molecule antagonists of the vitamin D receptor (VDR) signaling pathway (AID 743223; active = well fitted inhibition curve with a large enough effect in the signal ratio in the repeat runs, not every such curve was filed as active; the % refers to the signal ratio)
Procedure, shortened: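 Antagonist mode: compound added to VDR-bla cells alongside agonist 1alpha,25-dihydroxyvitamin D3 (3 nM final), incubation 16 h at 37C. Read-out is LiveBLAzer FRET fluorescence, 2 h at room temperature.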

[18] = qHTS assay for small molecule activators of the heat shock response signaling pathway - cell viability counter screen (AID 743209); note: nearly all actives have a fitted effect of over 50% in size
Procedure, shortened: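 Viability of HSE-bla HeLa cells is measured with CellTiter-Glo in the wells already used for the reporter read. Compound exposure lasts 5 h at 37 C, and luminescence is read after 30 min at room temperature.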

[19] = biological target: Bile acid receptor (Homo sapiens) (UniProt Q96RI1); assay: qHTS assay to identify small molecule antagonists of the farnesoid-X-receptor (FXR) signaling pathway (AID 743217; active = well fitted inhibition curve with a large enough effect in the signal ratio in the repeat runs, not every such curve was filed as active; the % refers to the signal ratio)
Chain of Bile acid receptor (Homo sapiens) (Q96RI1 whole entry, looked up): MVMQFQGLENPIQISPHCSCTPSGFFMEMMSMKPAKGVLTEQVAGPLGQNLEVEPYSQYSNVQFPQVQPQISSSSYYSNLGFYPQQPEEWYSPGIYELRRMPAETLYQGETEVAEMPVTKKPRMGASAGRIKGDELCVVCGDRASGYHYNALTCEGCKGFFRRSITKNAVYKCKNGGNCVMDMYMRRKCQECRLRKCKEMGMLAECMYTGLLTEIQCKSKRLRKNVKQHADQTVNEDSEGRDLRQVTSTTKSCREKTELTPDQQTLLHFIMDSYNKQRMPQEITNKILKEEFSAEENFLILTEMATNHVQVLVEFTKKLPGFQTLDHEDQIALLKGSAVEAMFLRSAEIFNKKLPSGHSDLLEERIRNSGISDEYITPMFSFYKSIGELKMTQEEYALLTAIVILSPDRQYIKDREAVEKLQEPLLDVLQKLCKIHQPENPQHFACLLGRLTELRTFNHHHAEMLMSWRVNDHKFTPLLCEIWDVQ
Procedure, shortened: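 Screen of the Tox21 10K library in quantitative HTS format using FXR-UAS-bla HEK 293T reporter cells. Agonist chenodeoxycholic acid, 50 uM final, added with compounds; 16 h incubation at 37 °C; beta-lactamase FRET fluorescence measured.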

[20] = biological target: Bile acid receptor (Homo sapiens) (UniProt Q96RI1); assay: qHTS assay to identify small molecule agonists of the farnesoid-X-receptor (FXR) signaling pathway (AID 743220; active = well fitted activation curve with a large enough effect in the signal ratio in the repeat runs, not every such curve was filed as active; the % refers to the signal ratio)
Procedure, shortened: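 FXR-UAS-bla HEK 293T cells carrying a UAS-driven beta-lactamase reporter were plated for 5 h at 37C/5% CO2, then exposed to DMSO-dissolved Tox21 10K compounds for 16 h at 37C. A LiveBLAzer B/G FRET substrate was loaded for 2 h at room temperature before fluorescence reading.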
% is set by controls: 0 for no effect and ±100 for the full control effect.

O=C(NCCO[N+](=O)[O-])c1cccnc1
inactive: Potency [1] | Potency [2] | Potency [3] | Potency [4] | Potency [5] | Potency [6] | Potency [7] | Potency [8] | Potency [9] | Potency [10] | Potency [11] | Potency [12] | Potency [13] | Potency [14] | Potency [15] | Potency [16] | outcome [17]

OCCNCc1ccccc1
inactive: Potency [1] | Potency [2] | Potency [3] | Potency [4] | Potency [5] | Potency [6] | Potency [7] | Potency [8] | Potency [18] | Potency [9] | Potency [10] | Potency [11] | Potency [12] | Potency [14] | Potency [15] | Potency [16]

C[C@H]1C[C@H]2[C@@H]3CCC4=CC(=O)C=C[C@]4(C)[C@@]3(Cl)[C@@H](O)C[C@]2(C)[C@@]1(O)C(=O)CO
inactive: Potency [1] | Potency [2] | Potency [3] | Potency [4] | Potency [5] | Potency [6] | Potency [7] | Potency [8] | Potency [18] | Potency [9] | Potency [10] | Potency [11] | Potency [13] | Potency [14] | Potency [15] | outcome [17]

CC[N+]1(CC)CCC(=C(c2ccccc2)c2ccccc2)C1C (centres undefined)
inactive: Potency [1] | Potency [2] | Potency [3] | Potency [4] | Potency [5] | Potency [6] | Potency [7] | Potency [8] | Potency [18] | Potency [9] | Potency [10] | Potency [11] | Potency [12] | Potency [13] | Potency [14] | Potency [15] | Potency [16]

CC(CSC(=O)c1ccccc1)C(=O)N1C[C@@H](Sc2ccccc2)C[C@H]1C(=O)O (some centres undefined)
inactive: Potency [1] | Potency [2] | Potency [3] | Potency [4] | Potency [5] | Potency [6] | Potency [7] | Potency [8] | Potency [18] | Potency [9] | Potency [10] | Potency [11] | Potency [12] | Potency [14] | Potency [15]

O=[N+]([O-])c1ccc2[nH]ncc2c1
inactive: Potency [1] | Potency [2] | Potency [3] | Potency [4] | Potency [5] | Potency [6] | Potency [7] | Potency [8] | Potency [18] | Potency [9] | Potency [11] | Potency [12] | Potency [14] | Potency [15] | Potency [16] | outcome [17]

NCCCN1CCOCC1
inactive: Potency [1] | Potency [2] | Potency [3] | Potency [4] | Potency [5] | Potency [6] | Potency [8] | Potency [18] | Potency [9] | Potency [10] | Potency [11] | Potency [12] | Potency [13] | Potency [19] | Potency [14] | Potency [20] | Potency [15] | Potency [16] | outcome [17]

NC(N)=NCCC[C@H](N)C(=O)O
inactive: Potency [1] | Potency [2] | Potency [3] | Potency [4] | ratio activity, negative = inhibition [5] 0.163% [at 5.95 µM] | activity change, negative = cytotoxicity [6] 5.54% [at 5.95 µM] | activation [7] 0.601% [at 8.36 µM] | viability change, negative = cytotoxic [8] 9.06% [at 8.36 µM] | activity change, negative = cytotoxicity [18] 4.58% [at 5.95 µM] | activation [9] 0.502% [at 5.95 µM] | activation [11] 0.522% [at 5.95 µM] | viability change, negative = cytotoxic [12] 2.08% [at 6.26 µM] | viability change, negative = cytotoxic [14] -2.05% [at 5.95 µM] | activity change, negative = cytotoxicity [15] -8.21% [at 5.95 µM] | activation [16] 9.36% [at 6.01 µM] | activity change, negative = inhibition [17] 2.1% [at 6.95 µM]

CC(C)(CO)[N+](=O)[O-]
inactive: Potency [1] | Potency [2] | Potency [3] | Potency [4] | Potency [5] | Potency [6] | Potency [7] | Potency [8] | Potency [18] | Potency [9] | Potency [12] | Potency [14] | Potency [15] | Potency [16]

C[N+](C)(C)CCOC(=O)CCC(=O)OCC[N+](C)(C)C
inactive: Potency [1] | Potency [2] | Potency [3] | Potency [4] | Potency [5] | Potency [6] | Potency [7] | Potency [8] | Potency [18] | Potency [9] | Potency [14] | Potency [15]

O=C(O)c1ccc(S(=O)(=O)O)cc1C(=O)O
inactive: Potency [1] | Potency [2] | Potency [3] | Potency [4] | Potency [5] | Potency [6] | Potency [7] | Potency [8] | Potency [18] | Potency [10] | Potency [11] | Potency [12] | Potency [13] | Potency [14] | Potency [15]

OC(C#CCN1CCCC1)(c1ccccc1)c1ccccc1
inactive: Potency [1] | Potency [2] | Potency [3] | Potency [4] | Potency [5] | Potency [6] | Potency [7] | Potency [8] | Potency [18] | Potency [9] | Potency [10] | Potency [11] | Potency [12] | Potency [19] | Potency [15] | Potency [16]

Nc1cccc([N+](=O)[O-])c1
inactive: Potency [1] | Potency [2] | Potency [3] | Potency [4] | Potency [5] | Potency [6] | Potency [7] | Potency [8] | Potency [9] | Potency [10] | Potency [11] | Potency [12] | Potency [13] | Potency [19] | Potency [14] | Potency [20] | Potency [15]

CCCCCCCCCCCc1ccccc1
inactive: Potency [1] | Potency [2] | Potency [3] | Potency [4] | Potency [5] | Potency [6] | Potency [8] | Potency [18] | Potency [9] | Potency [10] | Potency [11] | Potency [12] | Potency [13] | Potency [19] | Potency [14] | Potency [20] | Potency [15] | Potency [16] | outcome [17]

Cc1[nH]c(C)c(Cl)c(=O)c1Cl
inactive: Potency [1] | Potency [2] | Potency [3] | Potency [4] | Potency [5] | Potency [6] | Potency [7] | Potency [8] | Potency [18] | Potency [9] | Potency [11] | Potency [14] | Potency [15] | Potency [16] | outcome [17]

O=C1c2ccccc2S(=O)(=O)N1CCCCN1CCN(c2ncccn2)CC1
inactive: Potency [1] | Potency [2] | Potency [3] | Potency [4] | Potency [5] | Potency [6] | Potency [7] | Potency [8] | Potency [18] | Potency [9] | Potency [10] | Potency [12] | Potency [14] | Potency [15]
